Screening results from PubChem BioAssay.
FXN GAA850 act: increases GAA850 frataxin promoter reporter activity | AID 540364 | activation, % at 6 µM | HEK293 lucGAA850 FXN promoter luciferase reporter, 24 h; percent of 10 µM SAHA response | actives 0.56% (n = 360,000);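 active means activation above the average of all compounds screened plus 3 SD, cutoff fixed separately per campaign, cut at about 7.5% in these data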;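 further: 0% = DMSO wells and 100% = 10 µM SAHA wells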
SMARCA2 activ: activators of SMARCA2 function. activation, % at 9.1 µM. actives 1% (n = 370,000). MG213 cells, MMTV-luciferase reporter, dexamethasone, overnight; in the data active means activation above about 7.8%;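 further: 0% = vehicle wells and 100% = reference activator wells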
FAS TE block: blocks the thioesterase domain of human fatty acid synthase; recombinant FAS-TE, OMFH fluorogenic substrate, fluorescence endpoint; inhibition, % at 15 µM; actives 0.67% (n = 360,000); P49327;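 active means compounds whose normalised, plate-corrected inhibition of enzyme fluorescence in the single-dose primary screen is 50% or more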;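 further: 0% = DMSO with enzyme and 100% = substrate without enzyme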
proKLK7 act: activates the human kallikrein-7 zymogen | activation, % at 7 µM | purified proKLK7, EDANS-DABCYL substrate fluorescence; 100% is mature enzyme control, 0% vehicle | P49862 | AID 652039 | actives 0.9% (n = 370,000);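 active means activation above the mean of all tested compounds plus 3 SD, computed per campaign excluding outliers beyond control limits, cut at about 13% in these data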
GAA30 counter: GAA30 FXN promoter activation counter-screen | AID 588350 | actives 66% (n = 1,900) | HEK293 lucGAA30 FXN promoter luciferase, 24 h; DMSO = 0%, 5 µM ipriflavone = 100% | shares compounds with FXN GAA850 act | activation, % at 6 µM;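 active means mean activation above the mean of solvent-only control wells plus 3 SD, cut at about 22% in these data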;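 further: counterscreen of GAA850 promoter hits where activity marks nonselective or luminescence artifacts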
GAA850 confirm: GAA850 FXN promoter activation confirmation. shares compounds with FXN GAA850 act. HEK293 lucGAA850 FXN promoter luciferase reporter, 24 h; 100% = activation by SAHA. activation, % at 6 µM. actives 86% (n = 1,900);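 active means mean activation above a set limit taken from the primary screen, cut at about 8% in these data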;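 further: 0% = DMSO wells and 100% = 10 µM SAHA wells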
Starred values were filed as active, the others as inactive; · = no result given; ! = a repeat was not active. Shown are actives, neighbours in structure and some others; about 2.9% of the full set was active somewhere.

SMILES	FXN GAA850 act	SMARCA2 activ	FAS TE block	proKLK7 act	GAA30 counter	GAA850 confirm
O=[N+]([O-])c1ccc(N/N=C/c2cccc(O)c2O)c(S(=O)(=O)N2CCOCC2)c1	5	-6	35	-3	·	·
CC1CCN(c2nnc(NC(=O)Cn3c(=O)oc4ccccc43)s2)CC1	15*	1	0	0	8	2
CCc1nc2ccc(C(=O)NCCOc3ccc(OC)cc3)cn2c1N(CC)Cc1cccc(Br)c1	-3	-3	12	0	·	·
Cc1ccc(OCCCCNC(C)c2ccccc2)c(C)c1 (stereo unspecified)	7.7*	0	-3	0	24*	8.8*
O=C(c1[nH]ncc1-c1ccccc1)C1CO1 (stereo unspecified)	4	3	-10	-2	·	·
CN(C)C=Nc1ncc2c3ccccc3n(CCN(C)C)c2c1C#N	-4	1	-9	5	·	·
COc1cc2c(cc1OC)C(c1cc3cc4c(cc3[nH]c1=O)OCO4)N(C(=O)C1CC1)CC2 (stereo unspecified)	0	-2	-3	0	·	·
Clc1cccc(Cc2c(-c3ccco3)nc3ccc(Br)cn23)c1	·	-6	10	-1	·	·
CCOc1nc(C)ccc1-c1noc(-c2ccco2)n1	7.7*	1	3	-1	53*	18*
Clc1ccccc1OCCn1cnc2ccccc21	9.2*	0	-6	0	41*	24*
COc1ccc(/C=C/C(=O)NCCc2c[nH]c3ccccc23)cc1OC	-1	0	3	1	·	·
CCCCn1cnc2c(SCc3ccc(Br)cc3)nc(N)nc21	7.8*	0	10	0	29*	18*
Cc1ccc(Nc2cc(C)nc(NCc3ccccc3)n2)cc1	13*	5	-5	0	19	15*
COc1ccc(CN2CCC[C@]3(N[C@H](c4ccc(OC)cc4)[C@@H]4C(=O)N(Cc5ccccc5)C(=O)[C@@H]43)C2=O)cc1	-5	0	11	1	·	·
O=[N+]([O-])c1ccccc1N/N=C/c1cccc(O)c1O	12*	0	-3	1	40*	26*
NC(=O)[C@@H]1CCCN1C(=O)c1ccc2oc(CCc3ccccc3)nc2c1	7.8*	2	-3	0	74*	31*
CCCCn1c(/C=N/Nc2nc3ccccc3[nH]2)nc2ccccc21	12*	-3	-4	-2	-92	-30
CCO[C@@H]1OC(C(=O)NC2CC2)=C[C@H](C2CCCCC2)[C@H]1CCCO	2	0	-3	0	·	·
COc1cc(/C=C/C(=O)c2ccc([N+](=O)[O-])o2)ccc1O	12*	2	-9	0	-115	-28
CCc1nc2ccc(C(=O)NCCN3CCNC3=O)cn2c1N(CC)Cc1cccc(Br)c1	15*	-4	4	-1	15	7
COc1ccc(-c2csc(N(CC(C)C)C(=O)c3ccco3)n2)cc1	2	2	30	0	·	·
Brc1cccc(-c2nc3ccc(Br)cn3c2Cc2ccsc2)c1	·	1	2	0	·	·
Cc1cnc(NC(=O)CSc2ccc(Cl)cc2)s1	0	-4	7	0	·	·
C=CCSc1nnc(-c2cc3c(s2)-c2ccccc2CC3)o1	8.7*	5	21	-115	76*	28*
O=c1c2sccc2[nH]c(=S)n1-c1ccccc1	4	-1	-8	0	·	·
SMILES	FXN GAA850 act	SMARCA2 activ	FAS TE block	proKLK7 act	GAA30 counter	GAA850 confirm
Fc1ccccc1-c1nc2ccccc2[nH]1	6	4	-12	0	·	·
O=C(Nc1ccc(F)cc1F)N1CCCC(c2nc(-c3ccc(F)cc3)no2)C1 (stereo unspecified)	0	1	8	0	·	·
COc1cccc(/C=N/Nc2ccc([N+](=O)[O-])cc2)c1O	8.1*	4	2	0	106*	35*
O=c1c2ccccc2nc(SCc2nc3ccccc3s2)n1CCCO	14*	6	10	-1	102*	43*
Cc1ccc(S(=O)(=O)Nc2ccc(C(=O)NCCCN3CCOCC3)cc2)cc1[N+](=O)[O-]	-1	-1	1	1	·	·
C=C(C)CSc1nncn1/N=C/c1ccc(OC)cc1	11*	6	-2	-1	102*	34*
Cc1c(C(=O)OCCOC(C)C)[nH]c2c1C(=O)CC(C)(C)C2	10.0*	-2	1	1	35*	13*
Cc1nc(Nc2ccc(Br)cc2Br)c([N+](=O)[O-])c(=O)[nH]1	0	0	-5	0	·	·
Fc1cccc(/C=N/Nc2cc(N3CCOCC3)ncn2)c1	9.3*	1	-1	-1	127*	99*
COc1ccc(N2C(=O)NC(NC(=O)C(C)(C)C)(C(F)(F)F)C2=O)cc1 (stereo unspecified)	9.2*	-4	-2	0	-1	8.2*
O=[N+]([O-])c1cccc(N/N=C/c2cccc(O)c2O)c1	8.7*	6	22	-1	67*	30*
COc1cccc(-c2cn3nc(C)c(C)nc3n2)c1	4	5	-17	2	·	·
Cc1ccc(Cc2c(-c3cccc(Br)c3)nc3ccc(C)cn23)cc1	·	6	·	-4	·	·
COc1ccccc1CC1(C)C(=O)Nc2ccc(S(=O)(=O)NC3CCCCC3)cc21 (stereo unspecified)	9.1*	-4	6	0	1	3
CCCC(=O)NC(=S)Nc1c(C)cc(Br)cc1C	0	-1	5	1	·	·
COc1ccc(C(=O)CN2CCN(CCN3C(=O)c4cccc5cccc(c45)C3=O)CC2)cc1	-3	2	2	0	·	·
O=C(Nc1ccc2c(c1)OCO2)c1n[nH]c(=O)c2ccccc12	9.8*	5	-5	1	100*	40*
CC(NC(=O)c1cc(S(=O)(=O)N(C)C)ccc1N1CCCC1)C1CC2CCC1C2 (stereo unspecified)	11*	-5	14	0	31*	13*
Cc1cc(C)c(C(CC(=O)c2cccs2)C(C#N)C#N)c(C)c1 (stereo unspecified)	9.0*	6	34	1	100*	61*
CCNc1ccc(N=Nc2c(C)n(C)n(-c3ccccc3)c2=O)cc1	8.4*	-7	-3	0	29*	13*
Cc1cc2nc(-c3ccc(NC(=O)C(C)C)cc3)oc2cc1C	8.5*	7	-6	-2	102*	37*
CC(=O)Nc1ccc(/C=N/N2CCCCC2)cc1	7.6*	-1	-4	0	86*	29*
COc1ccc(-c2ccc(S(=O)(=O)n3nc(OC(=O)c4cccs4)cc3N)cc2)cc1	0	0	19	0	·	·
Cc1c(NC(=O)CS(=O)(=O)c2ccccc2)c(=O)n(-c2ccccc2)n1C	1	-6	-4	0	·	·
CC(C)=NNc1ncnc2nc[nH]c12	8	4	-6	0	·	·
